We go through 24 compounds from PubChem BioAssay (Tox21).

Inconclusive results are not listed. Entries that show only a call come without a potency. Calls of active or inactive are those of the source. Calls follow the shape of the full dose curve.

In the experiment the target is D(2) dopamine receptor (Homo sapiens) (UniProt P14416). The experiment is described as follows: Dopamine D2 receptor (DRD2) small molecule agonists, cell-based qHTS assay (AID 1963594). Also: nearly all actives have a fitted effect of over 35% in size. The conditions noted are these: HEK293-DRD2 cAMP HTRF, agonist mode, 30 min; series mostly up to 92.4 µM. The procedure, abridged: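 HEK293 cells stably expressing DRD2 were cultured 24 h at 37 C, then given Ro20-1724 (0.1 mM final) and compounds for 10 min at room temperature. NKH477 (200nM) was then added for 30 min. cAMP was read by HTRF.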
Sequence of D(2) dopamine receptor (Homo sapiens) (P14416 whole entry, looked up): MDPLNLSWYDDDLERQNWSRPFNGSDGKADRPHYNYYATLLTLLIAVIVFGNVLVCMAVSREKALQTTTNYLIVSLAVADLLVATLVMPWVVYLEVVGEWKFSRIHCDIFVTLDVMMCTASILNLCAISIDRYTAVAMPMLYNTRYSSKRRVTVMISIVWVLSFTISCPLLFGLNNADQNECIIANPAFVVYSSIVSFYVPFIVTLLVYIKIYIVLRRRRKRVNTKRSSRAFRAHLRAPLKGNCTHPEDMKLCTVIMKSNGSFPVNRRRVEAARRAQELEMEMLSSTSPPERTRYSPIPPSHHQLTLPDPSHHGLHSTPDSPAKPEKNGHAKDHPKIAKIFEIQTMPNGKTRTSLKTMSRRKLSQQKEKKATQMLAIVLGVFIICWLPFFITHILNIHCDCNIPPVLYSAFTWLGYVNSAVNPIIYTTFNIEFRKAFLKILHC
On the technique in general: In qHTS, concentration-response curves come from the screen itself.
For the compound `CCCCCCCOC(=O)CCC`, the Potency result is “inactive”. For the compound `CCCCCCCCC(=O)OCC(C)OC(=O)CCCCCCCC` (centres undefined), the Potency result was “inactive”. With `C=C[Si]1(C)O[Si](C)(C=C)O[Si](C)(C=C)O[Si](C)(C=C)O1` (centres undefined), the Potency entry was “inactive”. The same measure, in the same setting: to `CCN(Cc1cccnc1)C(=O)c1cccc(Cl)c1[C@]1(C)C(=O)N(Cc2ccc(OC)cc2OC)c2ccc(Cl)cc21` belongs “inactive”; to `CCCNC(C)(C)COC(=O)c1ccccc1`, “inactive”; to `CCCCCCCCCCl`, “inactive”. Take `CCCCCC(C)OC(=O)COc1ccc(Cl)c2cccnc12` (centres undefined): the Potency result is “inactive”. In the case of `C=O`, the Potency result was “inactive”. Take `CC(C)(C)C1=CC(=O)C=C(C(C)(C)C)C1=O`: the Potency entry was “inactive”. On to `C=CC(=C)CCCC(C)(C)OC(C)=O`, for which the Potency result was “inactive”. In the case of `CC/C=C\CCCCCCCCCCOC(C)=O`, the Potency result was “inactive”. Turning to `Oc1ccc(C2(c3ccc(O)cc3)CC3CC2C2CCCC32)cc1` (centres undefined), the Potency entry is “inactive”. On the same count and under the same terms, to `O=c1[nH]c(=O)n([C@H]2C[C@H](O)[C@@H](CO)O2)cc1C(F)(F)F` belongs “inactive”; to `Cc1cc(O)c2c(O)c3c(O)cccc3cc2c1`, “inactive”; to `Cc1ccc(Br)cc1`, “inactive”. For `CC1CCC(CO)CC1` (centres undefined), the Potency result was “inactive”.

Turning to `Nc1ccc(/C=C/c2ccc(N)cc2S(=O)(=O)O)c(S(=O)(=O)O)c1`, the activation was -13.5% [at 0.349 µM] (inactive). Consider `Cc1cccc(N(C)C(=S)Oc2ccc3c(c2)C2CCC3C2)c1` (centres undefined), for which the Potency result was “inactive”. Consider `Cc1c(N)cccc1N`, for which the Potency entry is “inactive”. Consider `CCC(CC)CO`, for which the Potency entry is “inactive”. For `Cc1c(N)c(=O)n(-c2ccccc2)n1C`, the Potency result is “inactive”. As for `O=C(NN1CCCC1)NS(=O)(=O)c1ccc(Cl)cc1`, the Potency result is “inactive”. As for `C=C[Si](OC(C)=O)(OC(C)=O)OC(C)=O`, the Potency result was “inactive”. `O=C1C=CC(=O)N1`: the Potency result was “inactive”.
